This is a sample that favours compounds with a hit; in the whole collection about 4.2% have one here.
RecA splice inh = inhibitors of M. tuberculosis RecA intein splicing | cell-free RecA intein splicing, fluorescence | inhibition, % (no concentration beside the values) | P9WHJ3 | 290,000 compounds, 0.75% hits; in the data active means inhibition above about 30%;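 further: 0% = vehicle wells and 100% = reference inhibitor control wells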
FBA Mtb inh = Mtb fructose-bisphosphate aldolase inhibition. AID 588726. purified M. tuberculosis FBA, fluorescence read-out. inhibition, % at 1 µM. P9WQA3. 360,000 compounds, 2.3% hits; in the data active means inhibition above about 27%;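 further: 0% = vehicle and 100% = reference inhibitor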
Target sequence (P9WQA3 whole entry, looked up): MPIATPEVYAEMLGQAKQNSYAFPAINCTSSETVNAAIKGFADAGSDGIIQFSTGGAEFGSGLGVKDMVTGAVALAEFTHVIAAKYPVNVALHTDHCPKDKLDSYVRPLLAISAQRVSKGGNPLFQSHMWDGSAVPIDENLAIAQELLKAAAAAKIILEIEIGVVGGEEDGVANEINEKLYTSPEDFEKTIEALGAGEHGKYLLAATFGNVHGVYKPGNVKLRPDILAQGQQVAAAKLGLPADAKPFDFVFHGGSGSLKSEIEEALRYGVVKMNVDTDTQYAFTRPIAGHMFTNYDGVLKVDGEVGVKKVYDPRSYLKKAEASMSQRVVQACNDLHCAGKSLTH
GDH-TPI inh = counter-screen for M. tuberculosis FBA inhibitors: GDH-TPI coupled enzymes. GDH-TPI coupled enzyme counterscreen, NADH absorbance. inhibition, % at 4.8 µM. 360,000 compounds, 1.2% hits;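 further: 0% = DMSO wells and 100% = wells lacking the enzyme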
CCHFV vOTU inh = CCHFV vOTU protease inhibition; Pep-AMC fluorescence; inhibition, % at 11.5 µM; 370,000 compounds, 0.55% hits; further: 0% = vehicle wells with enzyme and 100% = no enzyme wells
GFP chromophore = counter-screen: blocks GFP chromophore formation; cell-free GFP chromophore formation, fluorescence; 2,100 compounds, 83% hits; shares compounds with RecA splice inh; EC50, µM; call rule not given here
An asterisk follows results filed as active; . = not tested or not shown. Unless noted, no stated cut-off is given here; in the data, active means inhibition above about 30%; inactive means the rest.

SMILES | RecA splice inh | FBA Mtb inh | GDH-TPI inh | CCHFV vOTU inh | GFP chromophore
COC(=O)c1c(NC(=O)/C=C/C(=O)O)sc(C)c1-c1ccc(C(C)C)cc1 | 77* | 3 | 15 | 22 | 13*
COC(=O)c1sc(N)c(C(=O)OC)c1Cn1ncc(Cl)c(Cl)c1=O | 31* | 3 | 9 | 3 | 1.6*
COC(=O)c1ccccc1NC1=C/C(=N\S(=O)(=O)c2cccs2)c2ccccc2C1=O | 81* | -1 | 16 | 9 | 0.1*
COc1ccc(C(=O)n2nnc3ccccc32)cc1Br | 35* | 4 | 0 | . | >38
COc1ccc(Nc2oc(-c3ccccc3)nc2C#N)cc1 | -2 | 3 | 7 | -6 | .
O=c1cc(-c2ccc(Cl)cc2)[nH][nH]1 | 94* | 0 | -10 | 9 | 1.9*
O=C(c1ccc2nc(Cc3cccc(Cl)c3)oc2c1)N1CCC(O)CC1 | 42* | 0 | -1 | -2 | >38
O=C(COc1ccc2ccc(=O)oc2c1)Nc1ccc(CCO)cc1 | 1 | 7 | 18 | 8 | .
CCOCCCNC(=O)c1cccs1 | -1 | 1 | -1 | -4 | .
COc1cc(/C=N/NC(=O)c2ccc(F)cc2)ccc1OC(=O)c1ccco1 | 30* | 0 | 13 | 5 | >38
COC(=O)[C@]12CCCCC=C1N(Cc1ccco1)C(=O)[C@H](CC(=O)NCCC(C)C)C2 | . | . | . | 10 | .
COc1ccc(-c2[nH]nc3c2C(c2ccccc2OC(=O)N2CCOCC2)C(C#N)=C(N)O3)cc1 (centres undefined) | 71* | 0 | -7 | 9 | 21*
Cc1ccc(CS(=O)(=O)c2ncc(Cl)c(C(=O)Nc3nnc(C(C)C)s3)n2)cc1 | 86* | 2 | 10 | -1 | 3.7*
CC1=NN(C)C(=O)C1Cc1c(F)cccc1Cl (centres undefined) | 80* | -2 | -6 | -4 | 17*
O=S1(=O)CC(N2CC=CC2)CN1C1CCCCC1 (centres undefined) | . | 2 | . | 1 | .
COC(=O)[C@@]12C[C@@H](CC(=O)N3CCCC3)C(=O)N(Cc3cccc4ccccc34)C1=CCC(C)(C)C2 | . | . | . | 5 | .
COc1cc(NC(=O)COC(=O)CNC(=O)C23CC4CC(CC(C4)C2)C3)cc(OC)c1 | . | 1 | 12 | 4 | .
COc1ccc(S(=O)(=O)N2CCN(C(=O)c3cc4c(s3)CCC4)CC2)cc1 | . | -3 | 0 | 7 | .
CC(=O)NC(c1ccc(Cl)cc1)c1c(O)ccc2ccc(O)cc12 (centres undefined) | 59* | 8 | 0 | -10 | 12*
O=C(Cc1ccccc1F)Nc1nc2ccccc2[nH]1 | 38* | 1 | 1 | -11 | >38
Cc1ccc(C2CC(c3cccs3)=NN2C(=O)CCl)cc1 (centres undefined) | 82* | 2 | 12 | 10 | 3.8*
CC(=O)c1c(C)[nH]c(C(=O)Nc2ccc(N3CCCCCC3)cc2)c1C | . | -2 | 13 | 23 | .
Cc1[nH]c2ccc(F)cc2c1CCN(Cc1cccnc1)C(=S)Nc1ccc(F)cc1 | 40* | 0 | -3 | 6 | >38
O=C1c2ccccc2-c2cccc3cccc1c23 | . | 3 | 8 | -7 | .
Cc1ccc(S(=O)(=O)Nc2c(O)ccc3ccccc23)cc1 | 76* | 2 | -5 | . | 3.1*
SMILES | RecA splice inh | FBA Mtb inh | GDH-TPI inh | CCHFV vOTU inh | GFP chromophore
CC(C)(C)c1[nH]nc2c1C(Cc1ccccc1)C(C#N)=C(N)O2 (centres undefined) | 54* | 1 | 3 | 8 | 20*
Cc1ccc(Oc2ccc(OCC(=O)NC(CC(C)C)C(=O)O)cc2)cc1 (centres undefined) | 0 | 3 | -11 | 0 | .
C=CCN(c1ccccc1)S(=O)(=O)c1cccc(C(=O)NC2CCN(Cc3ccccc3)CC2)c1 | 3 | -1 | -8 | -5 | .
CCO/C=C1\C(=O)N(CC)c2ccccc21 | 1 | -1 | 0 | -3 | .
S=c1nc(-c2ccccc2)n(CCCN2CCOCC2)c2c1CCCC2 | 3 | 0 | 12 | -10 | .
COc1ccc(/C=C/C(=O)c2ccc(O)cc2)cc1COc1ccc(F)cc1 | 36* | -1 | 19 | 11 | >38
Clc1ccc(-c2nnc(Sc3nc4ccccc4o3)c3ccccc23)cc1 | 57* | 5 | 0 | -4 | 0.62*
CCOC(=O)CNC(=O)c1ccccc1 | -3 | -2 | 5 | -9 | .
COc1ccc(CN(C)C(=O)/C=C/[C@H]2O[C@@H](n3cc(C)c(=O)[nH]c3=O)C[C@@H]2O)cc1OC | . | -1 | . | 6 | .
CCn1c2ccccc2c2cc(C3C(C#N)=C(N)Oc4n[nH]c(COC)c43)ccc21 (centres undefined) | 77* | 3 | 12 | -3 | 10*
COc1cccc(CNC(=O)c2ccc(S(=O)(=O)N3CCCCC3)cc2)c1 | . | 0 | -2 | -3 | .
C[C@@H](C(=O)N[C@@H](Cc1c[nH]c2ccccc12)C(=O)O)n1nnc2ccccc2c1=O | -3 | 0 | 5 | 0 | .
CC1(c2nnnn2Cc2ccccc2)CCCCC(=O)N1Cc1cccs1 (centres undefined) | . | . | . | -4 | .
Cn1cc(C(=O)N2CCCCCC2)c(=O)c2cc(S(=O)(=O)N3CCCCC3)ccc21 | -1 | -1 | 5 | -2 | .
CC1=NN(c2ccc(Cl)c(C(=O)O)c2)C(=O)C1 | 95* | -2 | -1 | 16 | 5.6*
COc1ccc(OC)c(NC(=O)Cc2ccc(NC3=NC4CS(=O)(=O)CC4S3)cc2)c1 (centres undefined) | 38* | 0 | -1 | 0 | >38
CCn1cc(/C=C(\NC(=O)c2ccc(OC)c(OC)c2)C(=O)N2CCOCC2)c2ccccc21 | 4 | -3 | 28 | 0 | .
COc1cccc(NC(=O)CSc2c3c(nc4ccccc24)CCCC3)c1 | 70* | 0 | 0 | -12 | 24*
O=C1c2[nH]nc(-c3ccccc3O)c2C(c2cccc(Cl)c2)N1Cc1ccco1 (centres undefined) | 34* | -6 | -3 | 6 | >38
CC(C)OC(=O)c1cc(C(=O)c2cc(Br)ccc2O)coc1=N | -6 | 3 | 8 | 9 | .
CC1C(=O)C(C)(C)C(=O)OC1c1ccc([N+](=O)[O-])cc1 (centres undefined) | -2 | 3 | 2 | -2 | .
CCOc1ncccc1C(=O)OCC(=O)Nc1ccc2c(c1)OCCO2 | . | -1 | -1 | -9 | .
O=C(NC1=C(Nc2ccc(Cl)cc2)C(=O)c2ccccc2C1=O)c1ccccc1 | 49* | -1 | 2 | 18 | 25*
OC(COC(c1ccc(Cl)cc1)c1ccc(Cl)cc1)CN1CCc2ccccc2C1 (centres undefined) | 30* | -1 | -4 | 17 | >38
O=S(=O)(Nc1c(O)ccc2ccccc12)c1cccc2ccccc12 | 84* | 3 | 1 | . | 4.3*
C#CCOc1ccc(Br)cc1/C=N/O | 1 | -2 | 1 | 4 | .
Cc1cc(C)cc(NC(=O)N2CCNC(=O)C2CC(=O)Nc2cc(Cl)ccc2Cl)c1 (centres undefined) | 0 | -1 | 0 | 7 | .
O=C(O)c1cccc2c1Cc1cc(Cl)ccc1-2 | . | -2 | 4 | 4 | .
O=C(CN1C(=O)S/C(=C\C=C\c2ccccc2)C1=O)Nc1ccccc1C(=O)O | 60* | -2 | 35* | 13 | 10*
CCOC(=O)C(Nc1ccc2ccccc2c1)C(=O)OCC | 71* | 9 | 5 | 22 | 22*

Source: PubChem (several laboratories)
